# A selection: hits, their analogues and other compounds. The true share with any hit is near 4.7%.
# DSG3 Ab inh: inhibitors of pemphigus antibody binding to DSG3, primary screen, biochemical, bead-based, flow cytometry, scFv-GFP; DSG3-coupled beads, scFv-anti-DSG3-GFP binding; active compounds read low; Desmoglein-3 (Homo sapiens), P32926; binding (percent of control), % at 10 µM; 310,000 tested, 0.48% active; AID 588358, 2011;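 active = binding more than 3 SD below its plate's average and above zero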;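 note: hits lower antibody fragment binding to DSG3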
# rCAG binder: binders of r(CAG) RNA repeats, primary screen, biochemical, fluorescence. r(CAG) RNA repeat, TO-PRO-1 dye displacement fluorescence. inhibition, % at 3 µM. 370,000 tested, 1.3% active. AID 651821, 2012;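 active = inhibition above the plate cutoff, the mean of all test compounds on that plate plus 3 SD, cut at about 35% in these data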;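 note: 0% = DMSO alone and 100% = 100 µM mitoxantrone as full dye displacement; higher means more dye released from RNA so lower well fluorescence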
# ADAM10 inh: human ADAM10 inhibitors, primary screen, biochemical, QFRET, HTS; recombinant ADAM10, EDANS/DABCYL FRET peptide cleavage, 3 h; inhibition, % at 7 µM; 370,000 tested, 0.62% active;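 active = inhibition above a per-campaign cutoff equal to the mean of compounds falling between control-based bounds plus 3 SD, cut at about 20% in these data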;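 note: 0% = DMSO wells while the 100% control is not disclosed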
# Target sequence (O14672 214-748 limits assumed): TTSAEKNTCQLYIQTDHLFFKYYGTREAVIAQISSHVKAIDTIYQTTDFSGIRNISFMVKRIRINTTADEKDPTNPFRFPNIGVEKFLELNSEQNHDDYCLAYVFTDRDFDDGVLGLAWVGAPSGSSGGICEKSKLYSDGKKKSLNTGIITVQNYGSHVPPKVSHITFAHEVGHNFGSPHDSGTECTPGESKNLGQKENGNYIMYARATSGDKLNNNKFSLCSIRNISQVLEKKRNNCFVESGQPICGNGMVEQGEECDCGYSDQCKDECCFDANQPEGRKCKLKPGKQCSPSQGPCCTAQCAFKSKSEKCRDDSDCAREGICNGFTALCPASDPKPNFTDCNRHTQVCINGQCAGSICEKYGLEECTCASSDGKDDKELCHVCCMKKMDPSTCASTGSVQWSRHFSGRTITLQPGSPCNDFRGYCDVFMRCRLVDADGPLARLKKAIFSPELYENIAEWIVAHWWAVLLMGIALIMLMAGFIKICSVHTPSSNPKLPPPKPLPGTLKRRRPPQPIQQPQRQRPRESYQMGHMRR
# ADAM17 inh: ADAM17 inhibitors, primary screen, biochemical, QFRET. Disintegrin and metalloproteinase domain-containing protein 17 (Homo sapiens), P78536. recombinant ADAM17, EDANS/DABCYL FRET peptide cleavage. inhibition, % at 6.95 µM. 370,000 tested, 0.83% active;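 active = inhibition above the mean of compounds lying between control limits plus 3 SD, set per campaign, cut at about 8.5% in these data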;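 note: 0% = DMSO-only wells as the low control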
# MPTP block: mitochondrial permeability transition pore inhibitors, primary screen, biochemical, isolated mouse mitochondria, absorbance; Ca2+ swelling absorbance, 30 min; inhibition, % at 10 µM; 360,000 tested, 1.4% active;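 active = inhibition of 50% or more, scaled per plate between neutral and stimulator controls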;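 note: 0% = DMSO wells given calcium and 100% = 1 mM EGTA wells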
# KLK7 zymogen act: proKLK7 zymogen activators, primary screen, biochemical, fluorescence intensity | purified proKLK7, EDANS-DABCYL substrate fluorescence; 100% is mature enzyme control, 0% vehicle | 370,000 tested, 0.9% active | activation, % at 7 µM;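 active = activation above the mean of all tested compounds plus 3 SD, computed per campaign excluding outliers beyond control limits, cut at about 13% in these data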
# rCAG bind conf: small molecules binding CAG repeat RNA – biochemical, fluorescence, confirmation | shares compounds with rCAG binder | r(CAG) RNA repeat, TO-PRO-1 dye displacement fluorescence | inhibition, % at 3 µM | 4,300 tested, 70% active;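 active = inhibition above a per-plate cutoff, the mean inhibition of sample wells plus 3 SD, cut at about 35% in these data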;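 note: loss of TO-PRO-1 fluorescence as compound displaces dye from 1x1 AA loop RNA; 0% = DMSO only wells and 100% = 100 µM mitoxantrone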
# DNA CAG counter: displacement of TO-PRO-1 from CAG DNA duplex, counter-screen for rCAG RNA repeat binder project, biochemical, fluorescence, TO-PRO-1 dye, d(CAG) DNA oligo; d(CAG) DNA oligo TO-PRO-1 dye displacement; 4,300 tested, 94% active; inhibition, % at 3 µM; shares compounds with rCAG binder;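 active = inhibition above its plate's cutoff, the mean test-well inhibition plus 3 SD, cut at about 4.8% in these data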;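 note: 0% = DNA dye mix with DMSO and 100% = 100 µM mitoxantrone; hits displace the dye from DNA and so lower well fluorescence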
# dCAG dye DR: inhibitors of DNA CAG/GTC TO-PRO-1 complex, dose response, counter-screen for rCAG RNA repeat binder project, biochemical, fluorescence, TO-PRO-1 dye | DNA CAG/GTC duplex TO-PRO-1 dye displacement fluorescence | AID 686960, 2013 | shares compounds with rCAG binder | IC50, µM | 250 tested, 20% active; in the data active = IC50 below about 10 µM
# * = called active by the depositor; i = inactive; ? = inconclusive; · = no result shown.
SMILES,DSG3 Ab inh,rCAG binder,ADAM10 inh,ADAM17 inh,MPTP block,KLK7 zymogen act,rCAG bind conf,DNA CAG counter,others
COc1cc(/C=C/C(=O)O)ccc1OS(=O)(=O)c1c(C)c(C)cc(C)c1C,102.0,55.8*,-1.6,-5.3,0.7,0.0,55.6*,15.6*,
COCCNC(=S)N1CCC(C(=O)c2ccc(Cl)cc2)CC1,95.7,-1.3,-2.2,-0.9,1.4,-0.6,·,·,
COc1ccc(C2c3[nH]c4ccccc4c3C[C@H]3C(=O)N(c4ccccc4C(=O)N4CCC[C@H]4C(=O)O)C(=O)N23)cc1 (some centres undefined),104.4,37.2*,-9.9,-3.9,-0.8,0.9,51.1*,16.4*,
O=C(Nc1ccccc1)Nc1nnc(Cc2ccccc2F)s1,112.7,31.2,3.6,1.0,4.0,0.0,·,·,
NC(=O)c1ncn([C@@H]2O[C@H](C(=O)N[C@H](Cc3c[nH]c4ccccc34)C(=O)N3CCN(C(=O)N4CCOCC4)CC3)[C@@H](O)[C@H]2O)n1,·,2.5,-13.3,-5.8,·,1.0,·,·,
c1coc(-c2nnc3sc(Cc4cccs4)nn23)c1,92.6,35.6*,17.5,5.5,-0.4,-1.7,8.9,5.2*,
COc1ccc(-c2c(C)oc3c(CN4CCOCC4)c(O)ccc3c2=O)cc1OC,94.3,-4.3,i,-141.9,-1.0,12.0,·,·,
CCCCC(=O)Nc1nnc(S(=O)(=O)N(CC)c2ccc(OC)cc2)s1,100.5,5.5,2.9,-4.0,-0.5,0.8,·,·,
Cc1cc(C)c(S(=O)(=O)Nc2nnc(C3CCCCC3)s2)c(C)c1,99.6,71.6*,8.6,-1.8,2.2,0.4,58.6*,25.3*,
Cc1ccc(NC(=S)NNC(=O)c2ccc(N3CCOCC3)c([N+](=O)[O-])c2)cc1C,92.4,58.1*,13.9,6.6,4.0,0.5,60.9*,25.8*,
Cc1cc(Cl)ccc1NC(=O)COC(=O)c1cc([N+](=O)[O-])ccc1N1CCOCC1,100.7,2.0,6.4,1.7,0.4,-1.0,·,·,
Cc1cc(Cl)ccc1NC(=S)NCCCO,100.8,1.3,5.0,1.2,-1.0,-0.3,·,·,
Cc1cccc(C(=O)Nc2nnc(S(=O)(=O)N(C)Cc3ccco3)s2)c1,102.7,36.5*,-6.8,-7.0,-0.7,0.1,37.4*,13.5*,
COC(=O)C1=C(CSc2nc3c(cc2C#N)CN(C)CC3)OC(N)=C(C#N)C1c1ccc(F)cc1 (centres undefined),130.8,50.3*,-79.6,-33.3,4.1,0.9,27.3,15.8*,
O=C(CSc1nnc(-c2ccco2)n1-c1ccc(Cl)cc1)Nc1ccc(S(=O)(=O)Nc2nccs2)cc1,·,61.9*,16.9,6.7,·,-0.4,56.6*,19.9*,
COc1cc(C)ccc1S(=O)(=O)NC(=O)C1(C)CCN1C(=O)c1ccc(C2CCCCC2)cc1 (centres undefined),·,40.5*,0.4,0.0,1.2,0.0,38.0*,8.3*,
O=C(CSc1nnc(COc2ccccc2)n1-c1ccccc1)Nc1ccc(S(=O)(=O)Nc2nccs2)cc1,·,74.6*,14.0,4.4,·,0.1,65.2*,27.7*,
Cc1ccc(CNC(=O)C2CCC(=O)N(Cc3cccc(F)c3)C2)s1 (centres undefined),99.1,1.1,-0.4,-1.3,-0.1,0.1,·,·,
C=CCNC(=O)c1onc(CSc2ccc(C(C)C)cc2)c1C(=O)O,99.4,37.8*,5.1,-1.8,1.9,0.4,24.5,3.7,
O=C1Nc2ccccc2C12Nc1ccccc1-c1nc3ccccc3n12 (centres undefined),·,1.2,-23.9,-10.1,-0.8,0.1,·,·,
COc1ccccc1-n1c(SCC(=O)O)nc2c(sc(=S)n2-c2ccc(C)c(C)c2)c1=O,93.0,48.0*,8.9,2.7,1.5,0.4,71.7*,33.3*,dCAG dye DR=>29.9
CCCC(=O)Nc1c(-c2cccc(OC)c2)c(=O)c2ccccc2n1C,?,0.4,-36.0,-14.3,0.1,1.3,·,·,
O=C1CC(=Nc2ccc([N+](=O)[O-])cc2)NN1c1c(Cl)cc(Cl)cc1Cl,104.2,48.5*,-3.3,1.5,11.2,-0.1,48.7*,32.2*,
Cc1ccccc1-c1cccc2[nH]c3c(c12)CCN1C(=O)[C@H]2[C@H](C)ON(C)[C@H]2C[C@@H]31,·,6.7,i,-146.6,·,-33.9,·,·,
Cc1cccnc1NC(=S)Nc1ncccc1C,119.6,11.8,5.9,-0.5,0.1,-0.1,·,·,
SMILES,DSG3 Ab inh,rCAG binder,ADAM10 inh,ADAM17 inh,MPTP block,KLK7 zymogen act,rCAG bind conf,DNA CAG counter,others
COc1ccc(/C=C/C(=O)NC(=S)Nc2ccc(S(=O)(=O)Nc3ccc(OC)nn3)cc2)cc1,102.5,69.8*,-9.5,-4.5,16.0,-0.5,66.1*,32.5*,
CCCC[C@H]1C2CC(OC(=O)Nc3ccc(C#N)cc3)C(C2)[C@H]2CCCCN21 (some centres undefined),·,4.8,-12.7,-10.6,·,-0.6,·,·,
O=C(COC(=O)c1cccnc1Cl)NCC1CCCO1 (centres undefined),94.3,-0.3,-6.4,-0.7,0.2,-0.2,·,·,
O=[N+]([O-])c1ccc(S(=O)(=O)Nc2nnc(C3CCCCC3)s2)cc1,112.8,46.5*,8.2,4.4,2.9,0.0,34.3,8.3*,
O=C(NC(Cc1ccccc1)C(=O)O)/C(=C/c1cccc([N+](=O)[O-])c1)NC(=O)c1cccc(Br)c1 (centres undefined),·,48.1*,4.9,-3.2,0.3,0.0,50.7*,15.7*,
COc1ccc(S(=O)(=O)NCc2cccnc2)cc1NC(=O)c1ccccc1C,97.4,66.1*,-21.5,-5.0,0.4,-1.2,59.4*,34.0*,
COc1cc(C(=O)Nc2c(C(=O)O)[nH]c3ccc(Br)cc23)cc(OC)c1OC,97.8,83.8*,-1.7,-0.8,0.3,0.6,78.2*,40.3*,
C[C@@H]1CN([C@@H](C)CO)C(=O)CCCn2nncc2CO[C@@H]1CN(C)C(=O)C1CC1,·,2.8,-1.4,-2.4,·,0.2,·,·,

# Source: PubChem BioAssay (several laboratories)
